Results published in the supplement of paper PMC6555819.

Experiments:
Test in all cases: PBM binding z-score (relative to random genomic background probes); higher = stronger binding; sequences stand for … in GC…GCGATTGACAGCGTAGAATGAAGG
[1] = system: FXR:RXRa (NR concentration 270 nM, RXRa partner concentration 90 nM)
Outline: (§1)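 The probes on custom Agilent 4×180K protein-binding microarrays were double-stranded, with 34-nt variable regions bearing direct-repeat seeds, single-nucleotide variants, half-site ablations and random human genomic background sequences. Incubation lasted 1 h with ligand-free nuclear receptor dimers in PBS pH 7.4, 2% milk, 0.02% Triton X-100, 1 mM DTT, 0.2 mg/mL BSA and 0.4 mg/ml salmon testes DNA. Antibodies against each partner (one per run) detected bound dimers, and fluorescence scans were regression-normalized. Binding z-scores take the random background probes as reference.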

[2] = system: LXRa:RXRa (NR concentration 270 nM, RXRa partner concentration 90 nM)
Outline: as §1

[3] = system: LXRa homodimer (NR concentration 270 nM)
Outline: as §1

[4] = system: LXRb:RXRa (NR concentration 270 nM, RXRa partner concentration 90 nM)
Outline: as §1

[5] = system: LXRb homodimer (NR concentration 270 nM)
Outline: as §1

[6] = system: PPARa:RXRa (NR concentration 270 nM, RXRa partner concentration 90 nM)
Outline: as §1

[7] = system: PPARg:RXRa (NR concentration 180 nM, RXRa partner concentration 90 nM)
Outline: as §1

[8] = system: PPARg:RXRa 270nM:90nM, anti-RXR (NR concentration 270 nM, RXRa partner concentration 90 nM)
Outline: as §1

[9] = system: PPARg:RXRa 30nM:10nM, anti-RXR (NR concentration 30 nM, RXRa partner concentration 10 nM)
Outline: as §1

[10] = system: PPARg:RXRa 90nM:30nM, anti-RXR (NR concentration 90 nM, RXRa partner concentration 30 nM)
Outline: as §1

[11] = system: PPARg:RXRa DBDmut IVT, anti-RXR (DBD mutation: RXRa K156A/R161A, NR concentration 270 nM, RXRa partner concentration 90 nM)
Outline: as §1

[12] = system: PPARg:RXRa IVT, anti-PPARg (NR concentration 270 nM, RXRa partner concentration 90 nM)
Outline: as §1

[13] = system: PPARg DBDmut:RXRa IVT, anti-PPARg (DBD mutation: PPARg1 K132A/R137A, NR concentration 270 nM, RXRa partner concentration 90 nM)
Outline: as §1

[14] = system: PPARg DBDmut IVT, anti-PPARg (DBD mutation: PPARg1 K132A/R137A, NR concentration 270 nM)
Outline: as §1

[15] = system: PPARg homodimer (NR concentration 180 nM)
Outline: as §1

[16] = system: PXR:RXRa (NR concentration 270 nM, RXRa partner concentration 90 nM)
Outline: as §1

[17] = system: PXR homodimer (NR concentration 270 nM)
Outline: as §1

[18] = system: RARa:RXR (NR concentration 270 nM, RXRa partner concentration 90 nM)
Outline: as §1

[19] = system: RARa homodimer (NR concentration 270 nM)
Outline: as §1

[20] = system: RARb:RXRa (NR concentration 270 nM, RXRa partner concentration 90 nM)
Outline: as §1

| Sequence | PBM binding z-score [1] | PBM binding z-score [2] | PBM binding z-score [3] | PBM binding z-score [4] | PBM binding z-score [5] | PBM binding z-score [6] | PBM binding z-score [7] | PBM binding z-score [8] | PBM binding z-score [9] | PBM binding z-score [10] | PBM binding z-score [11] | PBM binding z-score [12] | PBM binding z-score [13] | PBM binding z-score [14] | PBM binding z-score [15] | PBM binding z-score [16] | PBM binding z-score [17] | PBM binding z-score [18] | PBM binding z-score [19] | PBM binding z-score [20] |
| --- | --- | --- | --- | --- | --- | --- | --- | --- | --- | --- | --- | --- | --- | --- | --- | --- | --- | --- | --- | --- |
| TCAGACAGCTGAAGGTAACTCAGGTACGCAGTCG | -0.16 | 1.22 | -0.677 | 0.336 | -0.931 | 0.454 | 0.398 | 1.49 | 2.91 | 2.14 | 1.6 | -0.656 | -0.951 | -0.614 | -1.05 | 0.139 | -0.874 | 0.392 | -0.741 | -0.0591 |
| TCTTGTAGATCAAAGGTTAGGAAAGCCGAAGCCT | 1.26 | 1.45 | -0.217 | 1.24 | -0.196 | 4.06 | 7.63 | 7.57 | 7.89 | 9.05 | 2.13 | 3.42 | 0.503 | 0.103 | 1.92 | 1.04 | -0.482 | 2.02 | 0.262 | 1.4 |
| TCTTGTAGATCAATAGAGGTGAAGAAAGTGCGCT | 1.02 | 0.833 | -0.122 | 0.533 | -0.232 | 1.5 | 0.0312 | 1.72 | 2.84 | 2.21 | 2.33 | 1.64 | 0.582 | 1.07 | -0.35 | 1.52 | -0.318 | 1.28 | 0.328 | 0.777 |
| GCAGACAGGTGAAACGCAGGGAACTCAGGGTGGC | -0.391 | -0.181 | -0.294 | -0.514 | -1.21 | 0.613 | 0.488 | -0.246 | -0.526 | -0.424 | 0.902 | 0.213 | 0.0548 | -0.787 | 0.0817 | -0.255 | -0.624 | 0.127 | -0.901 | 0.545 |
| TCGAGTAGGTTAGTCCGGGCATTCAGCCAACATA | -0.219 | 0.109 | 0.0222 | -0.106 | -1.05 | 0.14 | -0.395 | 0.281 | 0.992 | 0.409 | 1.83 | 1.17 | -0.501 | -0.393 | -0.627 | -0.337 | -0.362 | -0.0826 | -1.14 | 0.232 |
| CAAATTAGGTCACGAAAGGTCAAAGTCGAATGAC | 7.62 | 8.19 | 7.52 | 7.45 | 3.07 | 6.87 | 10.1 | 8.6 | 6.67 | 8.69 | 8.68 | 8.9 | 4.28 | 2.39 | 5.32 | 7.26 | 2.64 | 7.69 | 3.07 | 5.8 |
| TCATATAGGTAATACAGGTGAGAGTCGGCATCTA | 0.19 | 0.512 | 0.274 | 0.54 | 0.184 | 1.63 | 1.39 | 2.16 | 3.62 | 2.77 | 3.93 | 3.29 | 1.38 | 1.56 | 0.749 | 0.46 | 0.623 | 0.533 | 1.42 | 0.457 |
| TCATATAGGTAAATGCTAGATGAAAGTCCGATCT | 0.267 | 0.34 | -0.249 | 0.68 | -0.163 | 1.06 | 1.06 | 1.99 | 3.6 | 2.79 | 3.61 | 1.84 | 0.931 | 1.42 | -0.0567 | 0.422 | 0.0659 | 0.328 | 0.951 | 0.201 |
| TCTAGTTGGTCACAGGTCACACACTCGAAATGCG | 2.89 | 2.92 | 1.82 | 3.13 | 0.99 | 4.37 | 7.08 | 6.5 | 6.07 | 7.04 | 3.01 | 4.53 | 1.58 | 1.96 | 2.52 | 3.06 | 0.924 | 3.51 | 1.49 | 3.33 |
| CCTACTGGGCCATTAGGTCATTGATATCAACGTT | 1.06 | 0.977 | 0.832 | 1.24 | -0.52 | 2.76 | 3.46 | 3.68 | 1.32 | 3.03 | 5.31 | 5.88 | 0.577 | 0.445 | 1.02 | 1.13 | 0.202 | 1.72 | 0.45 | 2.09 |
| GGTACAGGGTCAGCTAGAGGCCAGAGTATGGAAA | 4.99 | 2.87 | -0.106 | 2.67 | -0.0836 | 4.62 | 4.12 | 3.78 | 0.502 | 2.27 | 0.482 | 2.29 | 0.521 | -0.216 | 2.93 | 3.37 | 0.15 | 4.88 | 0.0993 | 4.22 |
| CCTCGGAGGACAGCAGGTCAGAGCTGTCCGCTTT | 0.494 | 0.589 | -0.357 | -0.0868 | -0.729 | 0.521 | -0.863 | -0.393 | -1.22 | -1.04 | -0.0532 | -0.162 | -1.57 | -1.57 | 0.113 | 0.0301 | -0.196 | 0.742 | -0.236 | 2.04 |
| CAAACTAGGTCACTGGAAGGTCAAAGTCCGCATG | 5.47 | 5.41 | 4.68 | 4.88 | 1.36 | 5.88 | 9.17 | 7.25 | 5.53 | 7.22 | 8.42 | 8.89 | 7.66 | 2.9 | 9.82 | 5.36 | 2.12 | 7.1 | 3.34 | 4.9 |
| TATACAGGGTCAAAGGCCAGGGTACGAATGTCGA | 6.87 | 6.23 | 2.51 | 4.8 | 2.5 | 6.27 | 8.53 | 7.29 | 5.77 | 6.97 | 2.06 | 4.98 | 2.34 | 1.6 | 2.3 | 4.41 | 0.905 | 6.05 | 1.67 | 4.48 |
